The source made the active and inactive calls. Rule for the calls: active = hit-call score of the fitted dose curve at least 0.9, where 1 is the maximum; inactive = score below 0.9.
What was measured:
[1] = ATG_M_61_CIS: Attagene CIS-FACTORIAL HepG2 Assay for M61 Transcription Factor (Internal Marker) (AID 2282937); settings: HepG2 Attagene CIS-FACTORIAL M61 internal marker reporter; actives raise or lower the signal
Summary of the method: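 HepG2 cells transiently transfected with cis-element-driven multiple reporter transcription units, dosed for 24 h. Reporter mRNA measured by RT-PCR, 6-FAM primer-extension labelling, HpaI digestion and capillary electrophoresis; bidirectional fit versus DMSO baseline.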

[2] = ATG_EGR_CIS: Attagene CIS-FACTORIAL HepG2 Assay for human Early Growth Response 1 (EGR1) (AID 2282938); settings: HepG2 Attagene CIS-FACTORIAL EGR reporter mRNA; actives raise or lower the signal
Summary of the method: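 HepG2 cells transiently transfected with cis-promoter-driven multiplexed reporter transcription units; reporter mRNA measured 24 h after compound dosing by RT-PCR, 6-FAM primer extension, HpaI digestion and capillary electrophoresis. Bidirectional fit versus DMSO baseline.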

[3] = ATG_M_19_CIS: Attagene CIS-FACTORIAL HepG2 Assay for M19 Transcription Factor (Internal Marker) (AID 2282939); settings: HepG2 Attagene CIS-FACTORIAL M19 internal marker reporter; actives raise or lower the signal
Summary of the method: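 In this multiplexed cell assay, transiently transfected HepG2 reporter units report endogenous transcription-factor activity; after 24 hours of treatment, labelled reporter cDNA fragments are quantified by capillary electrophoresis and fitted bidirectionally against DMSO.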

[4] = ATG_Ets_CIS: Attagene CIS-FACTORIAL HepG2 Assay for human Erythroblast Transformation Specific (ETS) (AID 2282941); settings: HepG2 ETS cis-reporter transcription, actives raise or lower the signal
Summary of the method: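 After transient cis-reporter transfection, HepG2 cells receive test chemical for 24 h. Reporter mRNA levels, measured by RT-PCR and capillary electrophoresis fluorescence, are analysed bidirectionally relative to the DMSO baseline.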

[5] = biological target: Hepatocyte nuclear factor 3-beta (Homo sapiens) (UniProt Q9Y261); experiment: ATG_FoxA2_CIS: Attagene CIS-FACTORIAL HepG2 Assay for human Forkhead box A2 (FOXA2) (AID 2282942); settings: HepG2 cis-reporter transcription factor activity, 24 h; actives raise or lower the signal
Chain of Hepatocyte nuclear factor 3-beta (Homo sapiens) (Q9Y261 whole entry, looked up): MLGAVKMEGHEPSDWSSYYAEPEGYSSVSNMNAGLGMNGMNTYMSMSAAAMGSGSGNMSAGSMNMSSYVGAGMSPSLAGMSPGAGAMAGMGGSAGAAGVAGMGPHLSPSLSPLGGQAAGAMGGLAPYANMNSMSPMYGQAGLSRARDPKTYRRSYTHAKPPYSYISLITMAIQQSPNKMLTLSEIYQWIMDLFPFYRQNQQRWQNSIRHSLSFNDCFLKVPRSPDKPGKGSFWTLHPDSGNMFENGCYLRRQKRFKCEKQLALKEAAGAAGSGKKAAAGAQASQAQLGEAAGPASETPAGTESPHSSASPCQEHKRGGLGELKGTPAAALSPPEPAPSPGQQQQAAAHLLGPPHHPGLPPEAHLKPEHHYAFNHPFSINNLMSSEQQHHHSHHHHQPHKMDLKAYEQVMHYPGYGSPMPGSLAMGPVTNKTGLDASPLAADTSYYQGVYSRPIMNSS
Summary of the method: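 HepG2 cells transiently transfected with multiple cis-regulated reporter transcription units, dosed for 24 h. Reporter mRNA measured by RT-PCR, 6-FAM labelling, HpaI digestion and capillary electrophoresis; bidirectional fitting against DMSO baseline.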

[6] = ATG_FoxO_CIS: Attagene CIS-FACTORIAL HepG2 Assay for human Forkhead box O (FoxO) (AID 2282943); settings: HepG2 Attagene cis-reporter, FoxO element, mRNA; actives raise or lower the signal
Summary of the method: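 Transfected HepG2 reporter cells exposed to test chemical for 24 h; reporter RNA measured by reverse transcription, PCR and fluorescent capillary electrophoresis; curves fitted for increases and decreases against DMSO.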

[7] = ATG_GATA_CIS: Attagene CIS-FACTORIAL HepG2 Assay for human GATA Binding Protein (AID 2282944); settings: HepG2 GATA cis-element reporter, Attagene multiplex mRNA; actives raise or lower the signal
Summary of the method: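 Measures endogenous transcription factor-driven reporter mRNA in HepG2 cells transiently carrying cis-regulated constructs. 24 h dosing; RNA via oligo(dT) reverse transcription, PCR, HpaI digestion, capillary electrophoresis; fitted relative to DMSO.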

[8] = ATG_GLI_CIS: Attagene CIS-FACTORIAL HepG2 Assay for human Zinc Finger Protein GLI1 (AID 2282945); settings: HepG2, Attagene cis-factorial reporter mRNA, GLI element; actives raise or lower the signal
Summary of the method: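 Transiently transfected HepG2 cells report endogenous transcription factor activity via cis-element-driven reporter units. After 24 h compound exposure, reporter mRNA was measured by RT-PCR with capillary electrophoresis; bidirectional fitting against DMSO baseline.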

[9] = ATG_GRE_CIS: Attagene CIS-FACTORIAL HepG2 Assay for human Glucocorticoid Response Elements (GRE) (AID 2282947); settings: HepG2 GRE cis-reporter, Attagene multiplex mRNA; actives raise or lower the signal
Summary of the method: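 Transiently transfected HepG2 cells carrying GRE cis-reporter units (endogenous TF activity) dosed 24 h; reporter mRNA quantified by RT-PCR, 6-FAM labelling, HpaI digestion and capillary electrophoresis. Bidirectional fit versus DMSO baseline.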

[10] = ATG_ISRE_CIS: Attagene CIS-FACTORIAL HepG2 Assay for human Interferon Regulatory Factor 1 (IRF1) binding to an Interferon-Stimulated Response Element (ISRE) (AID 2282948); settings: HepG2 ISRE cis-reporter (Attagene), mRNA transcription readout; actives raise or lower the signal
Summary of the method: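 Quantitation relies on labelled RT-PCR fragments separated by capillary electrophoresis. Human HepG2 cells bearing cis-promoter reporter constructs were treated 24 h; DMSO served as baseline for bidirectional fitting.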

[11] = ATG_M_06_CIS: Attagene CIS-FACTORIAL HepG2 Assay for M06 Transcription Factor (Internal Marker) (AID 2282950); settings: HepG2 Attagene CIS-FACTORIAL M06 internal marker reporter; actives raise or lower the signal
Summary of the method: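 One of many multiplexed endpoints: HepG2 reporter mRNA after 24 h dosing, detected by RT-PCR and capillary electrophoresis fluorescence; gain or loss of signal analysed against DMSO.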

[12] = biological target: Hypoxia-inducible factor 1-alpha (Homo sapiens) (UniProt Q16665); experiment: ATG_HIF1a_CIS: Attagene CIS-FACTORIAL HepG2 Assay for human Hypoxia Inducible Factor 1 (HIF1A) (AID 2282951); settings: HepG2 Attagene cis-factorial HIF1a reporter transcription; actives raise or lower the signal
Chain of Hypoxia-inducible factor 1-alpha (Homo sapiens) (Q16665 whole entry, looked up): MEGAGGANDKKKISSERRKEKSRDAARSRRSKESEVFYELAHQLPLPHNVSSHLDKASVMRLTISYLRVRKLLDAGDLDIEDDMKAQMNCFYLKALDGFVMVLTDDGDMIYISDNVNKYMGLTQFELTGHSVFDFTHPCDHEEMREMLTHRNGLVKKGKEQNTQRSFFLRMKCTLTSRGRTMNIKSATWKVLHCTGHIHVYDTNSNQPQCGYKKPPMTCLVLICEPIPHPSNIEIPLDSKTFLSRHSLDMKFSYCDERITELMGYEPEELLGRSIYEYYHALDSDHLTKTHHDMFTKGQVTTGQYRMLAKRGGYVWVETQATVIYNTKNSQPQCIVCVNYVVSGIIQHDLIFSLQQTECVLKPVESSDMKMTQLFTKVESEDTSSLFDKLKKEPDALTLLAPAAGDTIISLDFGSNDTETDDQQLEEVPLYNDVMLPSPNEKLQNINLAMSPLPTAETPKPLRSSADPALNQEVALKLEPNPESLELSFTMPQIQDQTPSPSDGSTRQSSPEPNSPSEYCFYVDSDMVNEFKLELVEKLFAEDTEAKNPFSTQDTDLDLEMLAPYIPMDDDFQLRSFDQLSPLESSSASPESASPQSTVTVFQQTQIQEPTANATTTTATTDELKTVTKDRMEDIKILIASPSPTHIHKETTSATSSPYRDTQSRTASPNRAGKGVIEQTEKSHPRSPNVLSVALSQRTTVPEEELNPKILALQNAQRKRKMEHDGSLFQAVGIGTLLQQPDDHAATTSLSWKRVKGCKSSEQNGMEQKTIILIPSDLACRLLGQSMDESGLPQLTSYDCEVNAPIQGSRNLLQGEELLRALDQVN
Summary of the method: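 HepG2 cells transiently transfected with multiplexed cis-promoter reporter units; reporter mRNA read 24 h after dosing by RT-PCR, 6-FAM primer-extension labelling, HpaI digestion and capillary electrophoresis. Bidirectional fit versus DMSO baseline.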

[13] = biological target: Hepatocyte nuclear factor 6 (Homo sapiens) (UniProt Q9UBC0); experiment: ATG_HNF6_CIS: Attagene CIS-FACTORIAL HepG2 Assay for human Hepatocyte Nuclear Factor 6 (HNF6) (AID 2282952); settings: HepG2 Attagene cis-factorial HNF6 reporter transcription; actives raise or lower the signal
Chain of Hepatocyte nuclear factor 6 (Homo sapiens) (Q9UBC0 whole entry, looked up, the tested form may be a part): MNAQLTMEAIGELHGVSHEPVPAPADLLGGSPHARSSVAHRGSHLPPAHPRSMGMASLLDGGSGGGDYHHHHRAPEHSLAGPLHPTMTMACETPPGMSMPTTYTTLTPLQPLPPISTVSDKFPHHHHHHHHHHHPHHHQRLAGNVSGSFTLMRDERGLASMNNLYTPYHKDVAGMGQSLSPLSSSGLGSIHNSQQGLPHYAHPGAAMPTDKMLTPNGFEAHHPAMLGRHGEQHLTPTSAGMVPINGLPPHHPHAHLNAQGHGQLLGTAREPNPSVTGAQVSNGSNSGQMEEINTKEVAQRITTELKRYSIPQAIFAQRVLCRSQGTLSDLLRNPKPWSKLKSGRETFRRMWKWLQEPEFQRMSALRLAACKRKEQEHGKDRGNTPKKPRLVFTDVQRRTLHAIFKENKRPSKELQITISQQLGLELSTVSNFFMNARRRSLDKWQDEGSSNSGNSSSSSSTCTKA
Summary of the method: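 Reporter mRNA induction or loss in HepG2 after 24 h exposure; transient cis-MRTU transfection; fragments quantified by capillary electrophoresis; bidirectional analysis, DMSO as negative control.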

[14] = biological target: Heat shock factor protein 1 (Homo sapiens) (UniProt Q00613); experiment: ATG_HSE_CIS: Attagene CIS-FACTORIAL HepG2 Assay for human Heat Shock Transcription Factor 1 (HSE) (AID 2282953); settings: HepG2 HSE cis-reporter, Attagene RNA transcription; actives raise or lower the signal
Chain of Heat shock factor protein 1 (Homo sapiens) (Q00613 whole entry, looked up): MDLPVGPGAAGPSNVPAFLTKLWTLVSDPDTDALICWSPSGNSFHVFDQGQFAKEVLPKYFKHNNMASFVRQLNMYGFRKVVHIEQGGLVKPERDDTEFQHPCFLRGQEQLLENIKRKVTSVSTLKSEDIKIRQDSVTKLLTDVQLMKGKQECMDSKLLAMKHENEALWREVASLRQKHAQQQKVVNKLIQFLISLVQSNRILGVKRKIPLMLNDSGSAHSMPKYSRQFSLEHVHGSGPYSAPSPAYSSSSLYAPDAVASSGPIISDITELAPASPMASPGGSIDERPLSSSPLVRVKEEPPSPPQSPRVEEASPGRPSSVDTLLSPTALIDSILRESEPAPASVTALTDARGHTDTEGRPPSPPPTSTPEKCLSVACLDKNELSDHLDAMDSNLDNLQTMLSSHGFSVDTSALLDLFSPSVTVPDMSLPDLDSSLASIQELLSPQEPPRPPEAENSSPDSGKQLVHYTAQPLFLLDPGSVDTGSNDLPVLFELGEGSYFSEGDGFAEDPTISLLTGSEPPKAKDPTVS
Summary of the method: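 Using HepG2 with transfected cis-driven reporter constructs, compound effects on endogenous factor activity are scored as reporter mRNA change at 24 h. Detection: RT-PCR, HpaI digestion, capillary electrophoresis; bidirectional fitting to DMSO.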

[15] = ATG_MRE_CIS: Attagene CIS-FACTORIAL HepG2 Assay for human Metal Responsive Element (MRE) (AID 2282954); settings: HepG2 MRE cis-reporter transcription, Attagene multiplex; actives raise or lower the signal
Summary of the method: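 HepG2 cells transiently transfected with cis-element-driven reporter units; mRNA measured 24 h after dosing. Reporter transcripts quantified by RT-PCR, FAM labelling, HpaI digestion and capillary electrophoresis; bidirectional fit versus DMSO.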

[16] = ATG_PBREM_CIS: Attagene CIS-FACTORIAL HepG2 Assay for human Phenobarbital-responsive Enhancer Module (PBREM) (AID 2282955); settings: HepG2 PBREM cis-reporter, Attagene multiplexed transcription; actives raise or lower the signal
Summary of the method: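 HepG2 cells transiently transfected with multiple cis-regulated reporter transcription units; endogenous factor activity at the PBREM element measured as reporter mRNA 24 h after dosing, via RT-PCR and capillary electrophoresis of fluorescent fragments; bidirectional fitting versus DMSO.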

[17] = biological target: Bile acid receptor (Homo sapiens) (UniProt Q96RI1); experiment: ATG_IR1_CIS: Attagene CIS-FACTORIAL HepG2 Assay for human Nuclear Receptor Subfamily 1 Group H Member 4 (NR1H4), IR1 submotif (AID 2282946); settings: IR1 reporter transcription, actives raise or lower the signal
Chain of Bile acid receptor (Homo sapiens) (Q96RI1 whole entry, looked up): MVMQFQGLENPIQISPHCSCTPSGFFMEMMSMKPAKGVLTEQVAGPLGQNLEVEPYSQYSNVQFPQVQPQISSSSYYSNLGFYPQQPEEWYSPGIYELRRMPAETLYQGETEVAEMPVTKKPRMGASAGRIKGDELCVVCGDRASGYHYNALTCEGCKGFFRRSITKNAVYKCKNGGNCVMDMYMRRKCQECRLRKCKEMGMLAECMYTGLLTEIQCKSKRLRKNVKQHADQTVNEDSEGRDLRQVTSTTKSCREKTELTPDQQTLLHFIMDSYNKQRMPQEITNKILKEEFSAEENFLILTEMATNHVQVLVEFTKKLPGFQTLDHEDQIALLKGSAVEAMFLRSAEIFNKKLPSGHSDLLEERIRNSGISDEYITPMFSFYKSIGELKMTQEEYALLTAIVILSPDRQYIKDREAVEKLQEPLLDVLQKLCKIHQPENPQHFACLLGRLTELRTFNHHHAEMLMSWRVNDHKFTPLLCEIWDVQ
Summary of the method: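 HepG2 cells transiently transfected with multiple cis-promoter-driven reporter units to measure endogenous transcription factor activity; 24 h exposure. Reporter mRNA read by RT-PCR, FAM labelling, HpaI digestion and capillary electrophoresis. Bidirectional fit versus DMSO.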

[18] = ATG_M_32_CIS: Attagene CIS-FACTORIAL HepG2 Assay for M32 Transcription Factor (Internal Marker) (AID 2282949); settings: HepG2 Attagene cis-factorial M32 reporter, mRNA; actives raise or lower the signal;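 note: background control marker of the multiplexed CIS panel rather than a real target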
Summary of the method: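 Fluorescent capillary electrophoresis peaks of HpaI-digested, FAM-labelled RT-PCR reporter products give the signal. Source: transiently transfected human liver HepG2 cells, 24 h after chemical dosing; bidirectional fitting against DMSO.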

Measured: AC50

CCCCSCCCC
inactive: [1] | [2] | [3] | [4] | [5] | [6] | [7] | [8] | [9] | [10] | [11] | [12] | [13] | [14] | [15] | [16]

C/C=C(\C)C(=O)OCCc1ccccc1
inactive: [1] | [2] | [3] | [4] | [5] | [6] | [7] | [8] | [17] | [10] | [18] | [11] | [12] | [13] | [14] | [15]

CCCCCCCCCCCCCCN(CCO)CCO
inactive: [1] | [2] | [3] | [4] | [5] | [6] | [7] | [8] | [17] | [9] | [10] | [18] | [11] | [12] | [14] | [15] | [16]

CCC(C)c1cc([N+](=O)[O-])cc([N+](=O)[O-])c1OC(=O)OC(C)C (centres undefined)
active: [2] 26.5 µM | [4] 26.1 µM | [5] 62.6 µM | [6] 164 µM | [7] 24.1 µM | [8] 27.1 µM | [17] 27.4 µM | [10] 24.3 µM | [18] 49.2 µM | [14] 26.6 µM | [15] 34.8 µM
inactive: [1] | [3] | [9] | [11] | [12] | [13]

CCCCCC(C)=O
inactive: [1] | [2] | [4] | [5] | [6] | [7] | [8] | [9] | [10] | [18] | [11] | [12] | [13] | [14] | [15]

CCOc1ccc(N=Nc2ccc(C=Cc3ccc(N=Nc4ccc(OCC)cc4)cc3S(=O)(=O)O)c(S(=O)(=O)O)c2)cc1
inactive: [1] | [2] | [3] | [4] | [5] | [6] | [7] | [8] | [9] | [10] | [18] | [11] | [12] | [13] | [14] | [15] | [16]

CCCCC(CC)(CO)CO
inactive: [2] | [3] | [4] | [5] | [6] | [7] | [8] | [17] | [10] | [18] | [11] | [12] | [13] | [14] | [15] | [16]

— PubChem BioAssay (EPA / NIEHS)
